# Assay results published in PMC4552634, “A New Set of Chemical Starting Points with Plasmodium falciparum Transmission-Blocking Potential for Antimalarial Drug Discovery” (PLoS ONE, 2015).
# The campaign covered roughly 13,000 compounds. About 3,200 (25%) showed an effect of 50% or more. The list shows a part of the results.
# System: P. falciparum stage V gametocytes
# Design: BacTiter-Glo ATP luminescence viability of purified stage V gametocytes in 384-well plates, per cent inhibition versus DMSO
# Conditions: 48 h, 5 µM; inhibitor
row,SMILES,% Inhibition
1,Cc1ccc(Cn2ncc(N3CCC(N)CC3)c(Cl)c2=O)cc1NC(=O)Nc1ccc(-c2ccccc2)cc1 [TCMDC-141932],107.1%
2,Cc1nccc2c(NC(=O)N[C@@H]3CCN(c4ncc(C(F)(F)F)cc4Br)C3)cccc12 [TCMDC-141942],13.41%
3,Cc1ccc(C(=O)Cn2nc(-c3ccc(C)c(S(=O)(=O)N4CCCCC4)c3)ccc2=O)cc1 [TCMDC-124714],32.41%
4,O=C(N[C@H]1CCN(Cc2ccc(OCCN3CCNCC3)c3ccccc23)C1)c1ccc(Cl)c(Cl)c1 [TCMDC-140269],83.44%
5,CCc1nonc1NC(=O)c1oc2c(C)c(C)ccc2c1C [TCMDC-123827],4.304%
6,CCCc1cc2c3c(N)nc(N)nc3ccc2n1CC [TCMDC-137946],108%
7,Oc1ccc(CCNc2nc(N/N=C/C=C/c3ccc(Cl)cc3)nc(N3CCNCC3)n2)cc1 [TCMDC-138545],-5.801%
8,c1ccc(CN2CCC(NCc3ccccc3-c3ccc(CNCc4ccc5c(c4)OCO5)cc3)CC2)cc1 [TCMDC-140475],90.32%
9,COc1cc(N)c(Cl)cc1C(=O)NC1CCC(NCC2CCCCC2)CC1 (stereo not shown) [TCMDC-136726],0.4196%
10,CC(C)(C)c1ccc(CNC(=O)c2ccc(-c3nc4ccc(Cl)cc4[nH]3)cc2)cc1 [TCMDC-140442],5.243%
11,CC(Cc1ccc(NC(=O)[C@@H](C)NCCc2cccc(Cl)c2)cc1)NCCc1cccc(Cl)c1 (stereo partly shown) [TCMDC-139831],101.6%
12,CN1CC[C@H](N(Cc2ccccc2F)c2ccc(C#N)c(Cl)c2)C1 [TCMDC-137035],21.12%
13,CN(C)c1cc2c(Nc3ccc4nc(Cc5ccccc5)[nH]c4c3)ncnc2cn1 [TCMDC-137304],-2.875%
14,CC(=O)Nc1ccc(OCCCN(Cc2ccccc2OC(F)(F)F)c2ccc(C(F)(F)F)c(C#N)c2)c(Cl)c1 [TCMDC-132789],32.58%
15,Cc1ccc(-c2nc(N3CCN(C(=O)c4ccco4)CC3)c3ccccc3n2)cc1 [TCMDC-124779],-11.86%
16,CCCCOc1ccc(-n2c(Nc3ccccc3)nc3cc(S(N)(=O)=O)ccc32)cc1 [TCMDC-135489],-3.968%
17,O=C(Nc1ccccc1)N(Cc1cccc(-c2ccc(CNCc3ccc4c(c3)OCO4)cc2)c1)C1CCN(Cc2ccccc2)CC1 [TCMDC-140591],67.97%
18,Cc1nnsc1C(=O)Nc1ccc(-c2ccc(-c3nc4cccc(C)c4[nH]3)s2)cc1 [TCMDC-137090],0.4196%
19,O=C(Nc1cccc(CN2CCN(C(=O)c3cccc(Cl)c3)CC2)c1)c1cccs1 [TCMDC-136326],0.1034%
20,O=C(CCCc1ccccc1)Nc1cccc(N2CCC(N3CCN(c4ccccc4O)CC3)CC2)c1 [TCMDC-124664],-59.43%
21,CC(C)C[C@@H](C(=O)N[C@H](C(=O)Nc1nccs1)C(C)(C)C)[C@H](CCC(F)(F)F)N(O)C=O [TCMDC-138178],1.039%
22,NC1=NCN(OCc2ccc(Cl)c(Cl)c2)C(N)=N1 [TCMDC-131661],6.901%
23,COc1ccc(CCNc2nc(N)c3cc(OC)c(OC)cc3n2)cc1.Cl [TCMDC-131888],1.23%
24,O=C(/C=C/c1ccc(Cl)c(Cl)c1)N1CCC(NCc2ccc3[nH]ccc3c2)CC1 [TCMDC-134198],36.44%
25,CC1(C)C=C(c2ccncc2)c2cc(Cl)ccc2O1 [TCMDC-131771],-9.955%
26,Cc1[nH]c(C)c(-c2ccc(Oc3ccc(F)cc3)cc2)c(=O)c1Cl [TCMDC-134728],77.31%
27,CCc1ccc(O)c(-c2cc(C(=O)Nc3ccc(OC)c(Cl)c3)[nH]n2)c1 [TCMDC-125072],5.954%

row,SMILES,% Inhibition
1,C=C[C@H]1CN2CC[C@H]1C[C@H]2[C@H](O)c1cc(/C=C/c2ccc(F)cc2)nc2ccc(OC)cc12 [TCMDC-141366],-44.1%
2,CCN(CCCN1CCCCC1)c1cc(C)nc(Nc2ccc(C)cc2)n1 [TCMDC-132427],-21.39%
3,COc1cccc(C(O)CNc2ccnc(Nc3cccc(-c4csc(C)n4)c3)n2)c1 (stereo not shown) [TCMDC-136574],8.83%
4,COc1ccc(NC(=O)C2CCN(CCCCCNC(=O)/C=C/c3ccc(Cl)c(Cl)c3)CC2)cc1 [TCMDC-136128],80.86%
5,CC12CCC(CN(CC(O)Cn3c4ccccc4c4cc(I)ccc43)C1)C2(C)C (stereo not shown) [TCMDC-124075],-73.11%
6,COc1ccc2nccc([C@@H](O)CN3CCC(NC(=O)/C=C/c4cccc(NC(C)=O)c4)CC3)c2c1 [TCMDC-141029],-15.14%
7,c1ccc2c(c1)CN(Cc1ccsc1)CC1(CCN(Cc3c[nH]c4cnccc34)CC1)O2 [TCMDC-133374],-8.367%
8,CCN(CC)CCN(Cc1ccc(-c2ccc(C(F)(F)F)cc2)cc1)C(=O)Cn1c(CCc2cccc(F)c2F)cc(=O)cc1-c1ccccc1 [TCMDC-141688],100.1%
9,O=C(NCC1CCC1)c1cnc(Nc2cccc(Cl)c2)nc1N1CCC1 [TCMDC-135363],5.577%
10,CCc1ccc(CN(Cc2ccc(C)cc2)Cc2ccc(NC(C)=O)cc2)cc1 [TCMDC-140034],13.22%
11,Cc1sc(NC(=O)Cc2cccc(C(F)(F)F)c2)nc1-c1cccc(Cl)c1 [TCMDC-125144],54.43%
12,O=C(Nc1ccccc1-c1ccccc1)C1CCCN1C(=O)Nc1ccc(Cl)cc1 (stereo not drawn) [TCMDC-123648],32.25%
13,Clc1nc2ccccn2c1C=Cc1ccc2ccccc2n1 [TCMDC-125327],-7.636%
14,CC(Cc1ccc(OCCCCOc2ccccc2)cc1)NCCCN1CCOCC1 (stereo not shown) [TCMDC-140018],107.6%
15,COc1ccc2nc(-c3ccccc3)cc(NCCN(C)C)c2c1 [TCMDC-123487],-6.807%
16,N#Cc1cccc(-c2ccc(C(=O)Nc3ccc4c(c3)CCN(C3CCC3)CC4)cn2)c1 [TCMDC-135996],-32.92%
17,Cc1cc(NC(=O)Nc2ccc3nccc(N4CCN(C)CC4)c3c2)ccc1Br [TCMDC-139361],36.21%
18,COc1ccc2c(Nc3ccc(N4CCN(C)CC4)cc3)cc(C)nc2c1 [TCMDC-123914],63.09%
19,CN1CCC(C(=O)Nc2cccc(-c3ccc(-c4nc5ccc(F)cc5[nH]4)cc3)c2)CC1 [TCMDC-132185],12.21%
20,CN1CCN(c2cc(NC(=O)Nc3ccc(-c4ccncc4)c(Cl)c3)ccc2Br)CC1 [TCMDC-139221],36.17%
21,CN(C)c1nc2cc(-n3cnc4cc(-c5ccc(Cl)cc5)sc4c3=O)ccc2n1CCCN1CCCCC1 [TCMDC-138925],34.32%
22,CCCC1N=C(N)N=C(N)N1c1ccccc1 (stereo not drawn) [TCMDC-131293],-19.04%
23,O=C(NC1CCCCN(Cc2ccc3c(c2)OCCO3)C1)c1cc(-c2ccccc2F)cs1 (stereo not shown) [TCMDC-134517],-15.69%
24,CC(C)CC1(C(=O)OC(C)(C)C)CC(C(=O)OC(C)(C)C)C(c2cccs2)N1C(=O)c1ccc(C(C)(C)C)cc1 (stereo not shown) [TCMDC-138807],77.31%
25,O=C(O)C(F)(F)F.OCCN1CCN(Cc2ccc(-c3ccc(-c4nc5ccccc5[nH]4)cc3)cc2)CC1 [TCMDC-133025],-7.938%
26,COc1ccc2nc(-c3ccccc3)cc(NN=Cc3ccncc3)c2c1 [TCMDC-142041],-9.454%
27,COc1cccc(C(=O)NCc2cccs2)c1Oc1ccccc1 [TCMDC-141236],3.513%

row,SMILES,% Inhibition
1,C=CCNS(=O)(=O)c1ccc(NC(=O)C(C)Oc2ccc([N+](=O)[O-])cc2)cc1 (stereo not shown) [TCMDC-125123],69.95%
2,CCOc1cc(C(C)C)ccc1C1CCN(CCCCNC(=O)c2ccc(NC(=O)c3ccc(Cl)cc3)cc2)CC1 [TCMDC-138385],20.72%
3,CCCCCC(C)N=C(Nc1ccc(C#N)cc1O)Nc1ccccc1Br (stereo not shown) [TCMDC-140129],-25.57%
4,Cc1nnnn1-c1ccc(C(=O)N2CCC3(CC2)CN(Cc2ccc(Cl)c(Cl)c2)C(=O)O3)cc1 [TCMDC-141691],-63.06%
5,Cc1ccc(NC(C)C(=O)Nc2ccccc2)cc1S(=O)(=O)N1CCCCCC1 (stereo not shown) [TCMDC-124868],-63.29%
6,CC[C@H]1CN(Cc2ccco2)CC[C@H]1CCCc1ccnc2ccc(O)cc12 [TCMDC-140336],6.613%
7,CC(C)C[C@@H](C(=O)Nc1ccc(Cc2ccc(NC(=O)[C@H](CC(C)C)N(C)C(=O)OC(C)(C)C)cc2)cc1)N(C)C(=O)OC(C)(C)C [TCMDC-131871],6.615%
8,C=CCN1C(=O)C(C(C)=O)=C(O)C1c1ccccc1 (stereo not shown) [TCMDC-131675],0.4612%
9,COc1cc2nc(N3CCC(CNC(=O)c4ccc(-c5ccc(C#N)cc5C)cc4)CC3)nc(N)c2cc1OC [TCMDC-138735],105.2%
10,CN1CCN(CC(=O)Nc2ccc(-c3cccc(-c4nc5ccc(F)cc5[nH]4)c3)cc2)CC1 [TCMDC-136973],-61.95%
11,c1cc(CN2CCC(CCN3CCCCC3)CC2)cc(-c2cccc(-c3nc4ccccc4[nH]3)c2)c1 [TCMDC-133920],106.4%
12,CN(CCCCCN1CCC(NC(=O)Nc2ccc(Oc3ccccc3)cc2)C1)C(=O)/C=C/c1ccc(Cl)c(Cl)c1 (stereo not shown) [TCMDC-139532],-7.519%
13,N=C(N)NCCCCN(Cc1ccccc1)c1ccccc1 [TCMDC-131834],24.97%
14,O=C(Nc1ccc(N2CCN(Cc3ccccc3Cl)CC2)cc1)c1ccc([N+](=O)[O-])o1 [TCMDC-125230],2.358%
15,CCN(CC)CCN(Cc1ccc(-c2ccc(Cl)s2)cc1)C(=O)Cn1c(CCc2cccc(F)c2F)nc(=O)c2ccccc21 [TCMDC-141229],28.5%
16,O=C(Nc1cccc(-c2csc(-c3nc4ccccc4[nH]3)c2)c1)c1ccoc1 [TCMDC-132404],1.607%
17,COc1cc(OC)cc(C(=O)N2CCOC(CCN3CCC(c4ccccc4)CC3)(c3ccc(Cl)c(Cl)c3)C2)c1 (stereo not shown) [TCMDC-135348],-85.08%
18,COc1cc2nc(SCC(C)C)n(CCCn3ccnc3)c(=N)c2cc1OC [TCMDC-125667],47.91%
19,Fc1ccc2[nH]c(-c3cccc(-c4cccc(CNCc5cnn(-c6ccccc6)n5)c4)c3)nc2c1.O=C(O)C(F)(F)F [TCMDC-132976],-2.641%
20,COc1ccc(Cc2cnc3nc(N)nc(N)c3c2C)cc1 [TCMDC-137704],42.37%
21,CCOc1ccccc1C1C(C(=O)C(C)(C)C)N2c3ccc(Br)cc3C=CC2C12C(=O)c1ccccc1C2=O (stereo not shown) [TCMDC-125079],103.1%
22,CC(C)CCN1CCC(Oc2ccc(NC(=O)c3cccs3)cc2Cl)CC1 [TCMDC-133974],92.16%
23,COc1ccc(NC(=O)[C@H](Cc2ccccc2)Nc2cc(C)nc(NCc3ccccc3C)n2)cc1 [TCMDC-134904],-26.59%
24,Cc1cc(-c2cccc(CNC3CCN(C)CC3)c2)ccc1S(=O)(=O)NCc1ccccc1 [TCMDC-132379],41.73%
25,Cc1cccc(/C=C/C(=O)NC2CCC(N3CCC(c4ccccc4C)CC3)CC2)c1 (stereo not drawn) [TCMDC-133528],-62.92%
